Screens from PubChem.
An excerpt weighted towards active compounds, which were near 2.2% of everything screened.
M1 ag: human M1 muscarinic receptor agonists, primary screen, Fluo-8 calcium fluorescence, CHO-K1 cells, HTS; AID 588814, 2011; activation, % at 3 µM; hit rate 0.33% among 360,000; CHO-K1 hM1, agonist mode; 0% DMSO, 100% acetylcholine EC100;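 active = activation above the run's mean compound activation plus 3 SD, cut at about 16% in these data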;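 also: peak over basal fluorescence ratio within a 140 s kinetic read after compound addition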
Target sequence (P11229 whole entry, looked up): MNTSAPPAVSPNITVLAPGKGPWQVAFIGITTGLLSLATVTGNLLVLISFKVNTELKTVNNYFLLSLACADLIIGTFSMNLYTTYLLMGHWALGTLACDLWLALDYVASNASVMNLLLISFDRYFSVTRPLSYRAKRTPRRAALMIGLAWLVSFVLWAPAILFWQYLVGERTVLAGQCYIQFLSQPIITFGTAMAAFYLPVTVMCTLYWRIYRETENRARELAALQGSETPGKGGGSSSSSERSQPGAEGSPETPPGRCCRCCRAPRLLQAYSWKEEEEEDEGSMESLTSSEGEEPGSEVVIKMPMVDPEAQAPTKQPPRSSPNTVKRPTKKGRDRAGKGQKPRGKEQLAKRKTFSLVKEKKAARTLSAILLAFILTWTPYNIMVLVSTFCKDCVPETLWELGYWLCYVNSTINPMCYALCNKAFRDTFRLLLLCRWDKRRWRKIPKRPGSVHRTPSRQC
M1 antag: human M1 muscarinic receptor antagonists, primary screen, CHO-K1 cells, Fluo-8 calcium fluorescence, 1536-well | Muscarinic acetylcholine receptor M1 (Homo sapiens), P11229 | CHO-K1 hM1, ACh EC80 antagonist | inhibition, % at 3 µM | hit rate 1.3% among 360,000;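 active = percent inhibition above its own plate's cutoff, namely the mean of that plate's compound wells plus 3 SD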;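 also: peak over basal fluorescence ratio during 140 s after agonist addition; 0% = ACh EC80 plus DMSO and 100% = DMSO alone without agonist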
CHRM1 PAM: human M1 muscarinic receptor positive allosteric modulators, primary screen, CHO-K1 cells, Fluo-8 calcium fluorescence, 1536-well; Muscarinic acetylcholine receptor M1 (Homo sapiens), P11229; CHO-K1 hM1, ACh EC20; 0% = ACh EC20, 100% = maximal ACh; activation, % at 3 µM; hit rate 0.088% among 360,000; AID 588819, 2011; in the data active = activation above about 19%, passing the limit was not always enough
M4 ag: human M4 muscarinic receptor agonists, primary screen, CHO-K1 cells, Fluo-8 calcium fluorescence. Muscarinic acetylcholine receptor M4 (Homo sapiens), P08173. activation, % at 3 µM. CHO-K1 hM4/Gqi5; vehicle 0%, full acetylcholine response 100%. hit rate 0.14% among 360,000;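 active = activation above the run mean over all test wells plus 3 SD, cut at about 32% in these data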;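 also: peak over basal fluorescence ratio per well then scaled between controls; 0% = DMSO wells and 100% = acetylcholine at EC100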
CHRM4 PAM: human M4 muscarinic receptor positive allosteric modulators, primary screen, CHO-K1 cells, Fluo-8 calcium fluorescence | CHO-K1 hM4/Gqi5, ACh EC20; 0% = ACh EC20, 100% = maximal ACh | activation, % at 3 µM | hit rate 0.4% among 360,000;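 active = activation above its plate's cutoff, the mean activation of sample wells plus 3 SD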
M4 antag: human M4 muscarinic receptor antagonists, primary screen, CHO cells, Fluo-8 calcium fluorescence | hit rate 0.73% among 360,000 | inhibition, % at 3 µM | CHO-hM4 cells, ACh EC80 | Muscarinic acetylcholine receptor M4 (Homo sapiens), P08173;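 active = inhibition above its plate's cutoff, the mean inhibition of sample wells plus 3 SD, cut at about 27% in these data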;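 also: 0% = acetylcholine EC80 with DMSO and 100% = DMSO without agonist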
Starred values were filed as active, the others as inactive; · = no result given.

SMILES	M1 ag	M1 antag	CHRM1 PAM	M4 ag	CHRM4 PAM	M4 antag
CN1CCCC(C(O)(c2ccccc2)c2ccccc2)C1 (stereo not drawn)	-7	11	-8	1	-18	-11
O=C(COc1ccc2ccccc2c1)N1CCN(CC2CC3C=CC2C3)CC1 (stereo not drawn)	3	-10	-5	4	-9	3
CCN1C[C@]2(COC)CC[C@H](OC)[C@@]34C1[C@]1(OCO[C@@]15C[C@H](OC)[C@H]1C[C@@H]3[C@@H]5[C@H]1OC)[C@@H](O)[C@H]24	-1	-26	1	2	1	-7
CC(C)CC(NC(=O)CCCNC(=O)CCC(=O)OC1O[C@H]2OC3(C)CC[C@H]4[C@H](C)CCC(C1C)C24OO3)C(=O)O (stereo partly drawn)	-3	-13	10	1	8	-23
CC(C)[N+]12CCC(CC1)C(C(O)(c1ccccc1)c1ccccc1)C2 (stereo not drawn)	-8	93*	-26	-1	-15	54*
CCN(CC)CCN1Cc2ccccc2C1=N	-9	11	-12	1	-11	1
O=C(CCCN1CCC(n2c(=O)[nH]c3ccccc32)CC1)c1ccc(F)cc1	5	32	-21	5	-17	27*
COc1cccc(C(=O)C2CCCN(Cc3cccc4c3OCO4)C2)c1 (stereo not drawn)	-10	65*	-29	11	-20	6
CN(C)C(Cc1ccc(C#N)cc1)C(=O)c1ccccc1 (stereo not drawn)	-9	-3	0	0	-12	11
C=CCC1(Nc2ccccc2)CC(C)N(C)CC1C (stereo not drawn)	-8	97*	-27	1	-51	49*
Cn1c(O)c(/C=C/C=Nc2ccccc2)c(=O)n(C)c1=S	58*	34*	-17	6	-5	-3
CCC1(OC(=O)c2ccccc2)CC(C)N(C)CC1C (stereo not drawn)	-4	-15	9	2	0	-4
CN1/C(=C\C=C2C(=O)NC(=S)NC2=O)C(C)(C)c2ccccc21	63*	27*	-26	23	-14	15
C[N+]12CCC(CC1)C(C(O)(c1cccc(Cl)c1)c1cccc(Cl)c1)C2 (stereo not drawn)	-5	97*	-25	0	-15	87*
COC(=O)C1=C(c2c(C)noc2C)C[C@@H]2CC[C@H]1N2C(=O)N1CCC(O)(c2ccc(Cl)cc2)CC1	-5	-7	8	4	0	-7
CN1CCC(N(C)c2nc(-c3ccc([N+](=O)[O-])cc3)nc3ccccc23)CC1	-2	-3	-4	7	26	-6
C=C(C)[C@@]12OC3(c4ccccc4)O[C@@H]1C1[C@@H]4O[C@]4(CO)[C@@H](O)[C@]4(O)C(=O)C(C)=C[C@H]4[C@@]1(O3)[C@H](C)[C@H]2OC(=O)/C=C/C=C/c1ccccc1 (stereo partly drawn)	-7	43*	-32	2	-5	-13
COc1ccc(CNCCc2c(C)[nH]c3ccc(OC(F)(F)F)cc23)c(OC)c1	0	27	-8	40*	-12	29*
COc1ccc(C(=O)C2CCCN(Cc3ccsc3)C2)cc1OC (stereo not drawn)	-10	21	-25	0	-2	12
CCOC(=O)CC(SP1(=S)OCC2(CC=CCC2)CO1)C(=O)OCC (stereo not drawn)	1	24*	-21	17	-10	9
COc1ccc2oc3c(c2c1)NC(=O)CN=C3c1ccccc1	-2	2	-9	3	-1	6
CC[N+]12CCC(CC1)C(C(O)(c1ccccc1)c1ccccc1)C2 (stereo not drawn)	-6	98*	-23	0	-44	72*
CCOC(=O)[C@]12Cc3cc(OC)ccc3[C@H]1N(C1CCCCC1)C(=O)c1ccccc12	·	·	·	-2	-2	20
CC(=O)N1CCN(CCN=Cc2c(O)n(-c3ccc(F)cc3)c(=S)[nH]c2=O)CC1	-2	22	-11	2	-1	2
CN1CCC(O)(c2ccc(Cl)cc2)C(C(=O)c2ccc(Cl)cc2)C1 (stereo not drawn)	-10	30*	-25	0	-15	13
SMILES	M1 ag	M1 antag	CHRM1 PAM	M4 ag	CHRM4 PAM	M4 antag
CN(CC1COc2ccccc2O1)c1nc(-c2cccnc2)nc2ccccc12 (stereo not drawn)	0	30*	-13	8	1	-28
COc1ccc(C(=O)C2CCCN(CC3CCCCC3)C2)cc1OC (stereo not drawn)	-11	78*	-33	1	-11	34*
O=C1CN=C(c2ccc(Cl)cc2)c2oc3ccccc3c2N1	18*	-14	9	0	-4	3
CN1CN(c2ccccc2)C2(CCN(CCCSc3ccccc3NC(=O)/C=C/c3ccccc3)CC2)C1=O	47*	55*	-34	110*	-13	59*
Cc1cccc(-n2c(O)c(/C=C/C=Nc3ccccc3)c(=O)[nH]c2=O)c1	7	7	-9	7	-2	-4
CSc1nc(N)c(N=Nc2ccc([As](=O)(O)O)cc2)c(=O)[nH]1	-3	-16	16	1	6	-2
NCCc1ccc(OCc2ccccc2)c(OCc2ccccc2)c1	13	-4	11	34*	8	21
CN1CC(C(=O)c2ccc(Cl)cc2)C(c2ccc(Cl)cc2Cl)C1 (stereo not drawn)	-6	8	-10	3	-13	-2
Cc1ccc(-c2nc3ccccc3c(=O)n2-c2ccc(O)cc2)cc1	-4	-2	2	4	-6	-14
CCOC(=O)[C@]12Cc3cc(Cl)ccc3[C@H]1N(C1CCCCC1)C(=O)c1ccccc12	·	·	·	-2	1	30*
CCCC(CCC)C(=O)OC[N+](C)(C)CCOC(=O)C(O)(c1ccccc1)C1CCCC1 (stereo not drawn)	-12	99*	-31	1	-20	97*
O=C1NC(=S)NC(=O)C1=Cc1cccc2cc3ccccc3cc12	-5	-14	12	0	6	-18
CC(C)(C)C(=O)OC[N+](C)(C)CCOC(=O)C(O)(c1ccccc1)C1CCCC1 (stereo not drawn)	-7	98*	-25	0	-24	99*
